Assay outcomes: PubChem BioAssay, National Center for Advancing Translational Sciences (NCATS)
An excerpt weighted towards active compounds, which were near 2.6% of everything screened.
GLP1R inv ag: qHTS of GLP-1 Receptor Inverse Agonists (Inhibition Mode). HEK293 GLP-1R CRE-luciferase, luminescence, 24 h; GLP-1R form is constitutively active. Potency, µM (series often up to 38.3 µM), for inactives: at the highest dose activity change, negative = inhibition, actives largely listed as inhibitors. 410,000 compounds, 1.6% hits. AID 624417, 2012; also: % is scaled to controls: 0 for no effect and ±100 for the full control effect; nearly all actives have a fitted effect of over 55% in size
Target sequence (P43220 whole entry, looked up): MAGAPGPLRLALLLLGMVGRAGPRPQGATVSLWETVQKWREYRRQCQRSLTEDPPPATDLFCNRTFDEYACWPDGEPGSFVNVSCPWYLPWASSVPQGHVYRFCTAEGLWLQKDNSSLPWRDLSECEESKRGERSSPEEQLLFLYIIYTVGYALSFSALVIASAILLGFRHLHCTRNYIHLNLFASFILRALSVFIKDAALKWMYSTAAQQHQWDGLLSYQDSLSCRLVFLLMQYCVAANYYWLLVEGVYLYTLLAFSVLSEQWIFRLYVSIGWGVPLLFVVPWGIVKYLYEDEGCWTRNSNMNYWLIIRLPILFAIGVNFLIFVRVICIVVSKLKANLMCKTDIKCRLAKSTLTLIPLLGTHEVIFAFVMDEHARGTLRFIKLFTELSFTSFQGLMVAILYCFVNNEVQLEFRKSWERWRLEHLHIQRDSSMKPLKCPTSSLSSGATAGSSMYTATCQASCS
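Readout was luciferase luminescence, measured 12 min after detection reagent at room temperature. Beforehand, GLP-1R reporter HEK293 cells had sat 12 h, then received compounds for 24 hr at 37 deg C.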
GLP1R cytotox: qHTS of GLP-1 Receptor Inverse Agonists: Cytotox Screen; HEK293 cAMP-luciferase reporter cells, luminescence, 24 h; Potency, µM (doses to about 38.3 µM), without a hit: at the highest dose activity change, negative = inhibition, most hits filed as inhibitors; 410,000 compounds, 0.13% hits;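 also: loss of luciferase light is scored as toxicity; % is scaled to controls: 0 for no effect and ±100 for the full control effect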
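Seeding density was 200 cells/uL; after overnight-length (12 h) culture, 23 nL compounds went on for 24 h at 37 °C. Readout used a luciferase detection reagent, luminescence taken after 12 min at room temperature.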
GLP-1R agonist: qHTS of GLP-1 Receptor Agonists; Glucagon-like peptide 1 receptor (Homo sapiens), P43220; HEK293 GLP-1R CRE-luciferase, luminescence, 4-6 h; cells express a hypersensitive GLP-1R form; Potency, µM (series often up to 45.6 µM), for the others: at the highest dose activation, hits mostly activators; 380,000 compounds, 0.007% hits; AID 624172, 2012; also: % of control where 0% means no effect
BRCA1 expr act: qHTS Assay to Identify Small Molecule Activators of BRCA1 Expression. 380,000 compounds, 1.1% hits. MCF7-BRCA1-FFLuc reporter, luminescence, 48 h; response scale: scaled: vehicle 0%, 10 µM genistein 100%. Potency, µM (doses to about 46.1 µM), inactives show top-dose activation, actives largely listed as activators; also: nearly all actives have a fitted effect of over 80% in size
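Luminescence from a BRCA1-driven firefly luciferase in MCF7 cells was the read-out, taken 15 min after substrate addition following 48 h compound exposure at 37 °C. Data were normalized to a 10 microM genistein control and DMSO vehicle.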
* marks the source's active call; other numbers are inactive results; ? = inconclusive; nt = not tested or not shown. Calls follow the shape of the dose curve; as a rule, active = well fitted curve in the direction sought with a large enough effect; inconclusive = small, poorly fitted or top-dose-only effect, or another doubt; inactive = no such curve, though single readings can be large; an effect the other way counts as inactive or inconclusive. Potency is read from the fitted curve at half-maximal effect.

SMILES	GLP1R inv ag	GLP1R cytotox	GLP-1R agonist	BRCA1 expr act
Cc1ccccc1S(=O)(=O)N1[C@@H](c2ccc(Cl)cc2)C(C(=O)O)=CC[C@H]1c1ccc(Cl)cc1	8.91µM*	-18.0%	2.1%	9.4%
COc1cc(C2CC(=O)N(Cc3ccc(F)cc3)c3ccccc3S2)cc(OC)c1OC (stereo not drawn)	11.2µM*	4.3%	-7.2%	-66.1%
COc1cccc(-c2cc(NC=O)c3ncc(-c4ccc(OC)c(OC)c4)n3c2)c1	?	-26.4%	?	-64.1%
CCc1nc(SCc2ccc(Br)cc2)n[nH]1	10.1%	5.3%	4.9%	10µM*
CCOc1ccccc1Nc1nc(-c2cccc(Cl)c2)c2c(n1)-c1ccccc1OC2	2.4%	-1.5%	nt	nt
COc1ccc(CNC(=O)c2ccc(Cl)c(S(=O)(=O)N3CCCCCC3)c2)cc1	10µM*	0.0%	6.1%	-12.7%
O=C1[C@H]2[C@@H](c3ccc(C(F)(F)F)cc3)N[C@]3(CCCN(Cc4ccccc4)C3=O)[C@H]2C(=O)N1Cc1ccccc1	11.2µM*	-0.4%	-5.6%	-21.7%
Cc1cc(C)n(-c2nc3ccccc3c(=O)n2OCC#N)n1	3.16µM*	?	19.9%	-63.5%
CCC(=O)c1ccc(OCc2ccc(C(=O)OC)cc2)c(OC)c1	9.3%	2.1%	10.4%	78.3%
O=C(COC(=O)CCNS(=O)(=O)c1cccs1)Nc1ccccc1	0.9%	-1.2%	5.5%	4.4%
O=C(Nc1ccc(S(=O)(=O)Nc2ncccn2)cc1)c1cccc([N+](=O)[O-])c1	4.3%	6.9%	0.2%	0.3%
O=C(NCc1nc(-c2ccc(C(F)(F)F)cc2)no1)c1cccs1	10µM*	-20.2%	-0.8%	-0.8%
CC1CCN(C(=O)c2cc3c(ccc4ccccc43)o2)CC1	10µM*	24.5%	-0.7%	-2.5%
C=C1C=C(C(F)F)n2ncc(C(=O)NCc3ccc(OC)c(OC)c3)c2N1	nt	nt	nt	-20.6%
COc1ccc(-c2ccc(NC(=O)c3ccc(Br)o3)cc2)nn1	11.5%	3.3%	0.6%	3.98µM*
CCOc1cc2sc(N3CCC(C(=O)Nc4ccccc4Cl)CC3)nc2cc1Br	40.5%	-4.1%	nt	nt
O=C(CSc1n[nH]c(-c2ccc(F)cc2)n1)N1CCN(c2ccc(F)cc2)CC1	0.4%	15.5%	nt	nt
O=C(Nc1ccc(-c2ccccc2)cc1)c1ccco1	-18.5%	-8.9%	0.5%	3.3%
Cc1ncoc1C(=O)N1CCc2c([nH]c3ccccc23)C1C1CCCCC1 (stereo not drawn)	10µM*	66.6%	-9.8%	0.4%
Cc1ccc(NC(=O)C(=O)NCCc2c[nH]c3ccccc23)cc1C	-14.6%	-2.2%	14.6%	0.0%
CC1(C(=O)NCc2cccc3ccccc23)CCN1C(=O)C1(c2ccccc2)CCCC1 (stereo not drawn)	?	2.5%	-2.7%	-28.7%
COc1ccccc1OCCn1cc(C(=O)c2ccco2)c2ccccc21	12.6µM*	-13.8%	-6.2%	-16.9%
Cc1n[nH]c(=O)n1-c1ccc(OCc2ccccc2)cc1	1.0%	-5.9%	8.6%	5.62µM*
CCCCCCN(C(=O)CCCN1C(=O)NC(c2ccc(-c3ccccc3)cc2)C(C(=O)OCc2ccccc2)=C1C)C(C)C(=O)NCCCC (stereo not drawn)	11.2µM*	-10.0%	8.5%	-48.1%
C#CCCc1cscc1/C=[N+](\[O-])c1ccc(C(=O)OCC)cc1	5.4%	-7.9%	-0.2%	6.31µM*
SMILES	GLP1R inv ag	GLP1R cytotox	GLP-1R agonist	BRCA1 expr act
CCN(CC)CCNC(=O)c1ccc(Cl)c(S(=O)(=O)N2CCCCCC2)c1	2.51µM*	-29.1%	-4.1%	-10.5%
CCOc1ccc(OCc2ccc(C(=O)Nc3ccc(Cl)cn3)o2)cc1	?	0.0%	-0.7%	?
COc1ccc(C2N=C(c3ccccc3)NO2)cc1OC (stereo not drawn)	?	5.0%	11.6%	70.2%
CC(=O)c1c(C)[nH]c(C(=O)Nc2ccc(C)cn2)c1C	5.62µM*	-7.3%	-12.6%	-44.5%
O=C(Nc1ccc2oc(-c3ccccc3)nc2c1)c1cccnc1	18.9%	-16.0%	7.9%	2.82µM*
Cc1cc(C(=O)COC(=O)c2ccc(O)cc2)c(C)n1CC1CCCO1 (stereo not drawn)	-20.6%	14.3%	1.4%	?
Cc1cc(C(=O)N2CCCC(Nc3ccc(F)cc3)C2)c(C)o1 (stereo not drawn)	-28.3%	-4.4%	5.6%	-12.0%
O=[N+]([O-])c1ccccc1OCc1nc(-c2cccs2)no1	-25.3%	-4.9%	10.3%	2.82µM*
C=CS(=O)(=O)N(Cc1ccccc1)[C@H](CO)CC(C)C	-5.5%	-4.4%	6.9%	-23.0%
CCc1c(C#N)c(SCCC(=O)Nc2ccc(OC)cc2)nc2c1C(=O)CC(C)(C)C2	?	1.9%	3.7%	-42.3%
NC(=O)C1CCN(Cc2ccc(OCc3ccccc3)cc2)CC1	?	7.0%	0.6%	11.2µM*
COc1ccccc1NC(=S)NCCSc1ccc(C)cc1	11.2µM*	?	1.2%	-16.9%
CCOC(=O)[C@H](CCc1ccccc1)NC(C)C(=O)N1CC2(CC1C(=O)O)SCCS2 (stereo partly drawn)	nt	nt	-4.3%	nt
CC1(C)CC(NC2C3CC4CC(C3)CC2C4)CC(C)(C)N1 (stereo not drawn)	3.16µM*	?	6.0%	-15.0%
COc1ccc(-c2oc3ncn4nc(-c5ccccc5Cl)nc4c3c2-c2ccc(OC)cc2)cc1	6.0%	-5.2%	nt	nt
C=CC[C@@H](CC(=O)OC(C)(C)C)C(=O)OC[C@@H]1CCCN1C(=O)[C@@H](CC=C)CC(=O)N(CCO)Cc1ccccc1	?	-3.3%	8.1%	-22.3%
O=C1[C@H]2[C@@H](c3ccc(C(F)(F)F)cc3)N[C@]3(CCCN(Cc4ccc(C(F)(F)F)cc4)C3=O)[C@H]2C(=O)N1Cc1ccccc1	4.47µM*	3.4%	-3.6%	-6.6%
CNCCCC1Sc2ccccc2Oc2ccccc21 (stereo not drawn)	5.01µM*	?	0.1%	-36.5%
COc1cc(OC)c(-c2c3cc(O)c(=O)cc-3oc3cc(O)c(O)cc23)cc1OC	4.47µM*	?	-2.8%	-34.8%
CCOc1ccc(C(=O)Nc2c(C(=O)Nc3ccccc3OC)oc3ccccc23)cc1OCC	39.3%	3.0%	nt	nt
CCCCN(C(=O)c1cccc2c(=O)c(C)c(-c3ccccc3)oc12)c1ccccc1	10µM*	-16.3%	-5.7%	-33.7%
Cc1cn([C@H]2C[C@H](O)[C@@H](CNC=O)O2)c(=O)[nH]c1=O	-4.3%	-29.4%	4.3%	1.8%
Cc1nc(-c2ccc(C(=O)Nc3ccc(F)cc3)cc2)cs1	-14.4%	4.1%	5.6%	?
CC(C)(C)c1cc(C(C)(C)C)c2oc(=O)c(-c3nc4ccccc4[nH]3)cc2c1	-7.1%	32.9%	nt	nt
O=C(Nc1ccon1)c1sc2cc(F)ccc2c1Cl	69.3%	17.1%	-33.1%	15.3%
